A number with no mark means an inactive call. A call without a number means that no potency is given here. Calls of active or inactive are those of the source. Unless noted, calls follow the shape of the dose curve; as a rule, active = well fitted curve in the direction sought with a large enough effect in the repeat runs; inconclusive = weak or mixed curves; inactive = no such curve, though single readings can be large; an effect the other way counts as inactive or inconclusive.
Tests used:
[1] = qHTS assay for identifying genotoxic compounds that show differential cytotoxicity against isogenic chicken DT40 cell lines with known DNA damage response pathways - wild type cell line (AID 743012); also: nearly all actives have a fitted effect of over 60% in size; also: potency is read from the fitted curve at half-maximal effect
In short: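 Wild type DT40, 300 cells/well, ~0.5 h settle at 37 C/5% CO2; compounds in DMSO added by pintool; 40 h at 37 C/5% CO2; CellTiter-Glo, 30 min RT; luminescence.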

[2] = qHTS assay for identifying genotoxic compounds that show differential cytotoxicity against isogenic chicken DT40 cell lines with known DNA damage response pathways - Rev3 mutant cell line (AID 743014); also: nearly all actives have a fitted effect of over 55% in size; also: potency is read from the fitted curve at half-maximal effect
[3] = qHTS assay for identifying genotoxic compounds that show differential cytotoxicity against isogenic chicken DT40 cell lines with known DNA damage response pathways - Rad54/Ku70 mutant cell line (AID 743015); also: nearly all actives have a fitted effect of over 60% in size
[4] = qHTS assay to identify small molecule antagonists of the androgen receptor (AR) signaling pathway - cell viability counter screen (AID 743033; also: nearly all actives have a fitted effect of over 45% in size)
[5] = target: Androgen receptor (Homo sapiens) (UniProt P10275); assay: qHTS assay to identify small molecule agonists of the androgen receptor (AR) signaling pathway using the MDA cell line (AID 743040; also: nearly all actives have a fitted effect of over 20% in size)
In short: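 After a 5 h incubation at 37C and 0% CO2, MDA-kb2 reporter cells were dosed with compounds in DMSO and kept 16 h under the same conditions. Luciferase activity was then read as luminescence with ONE-Glo.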

[6] = qHTS assay to identify small molecule antagonists of the androgen receptor (AR) signaling pathway using the MDA cell line - cell viability counter screen (AID 743041; also: nearly all actives have a fitted effect of over 45% in size)
In short: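 R1881-driven MDA-kb2 AR-luc cells, 3,000/well, were dosed with library compounds for 16 h; cell health came from CellTiter-Fluor fluorescence in the reporter wells.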

[7] = target: Androgen receptor (Homo sapiens) (UniProt P10275); assay: qHTS assay to identify small molecule antagonists of the androgen receptor (AR) signaling pathway using the MDA cell line (AID 743042; also: nearly all actives have a fitted effect of over 55% in size)
In short: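 Antagonist mode: compounds plus R1881 agonist added to MDA-kb2 AR-luc cells, incubated 16 h at 37C. Luciferase reporter luminescence quantified, with multiplexed CellTiter-Fluor readout for cell viability.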

[8] = qHTS assay to identify small molecule antagonists of the thyroid receptor (TR) signaling pathway - cell viability counter screen (AID 743064); also: nearly all actives have a fitted effect of over 50% in size; also: potency is read from the fitted curve at half-maximal effect
In short: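 Counter screen for cytotoxicity: compound plus T3 (1 nM final) on GH3.TRE-Luc cells, 23.5 h at 37 °C, then fluorescence viability readout with CellTiter-Fluor.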

[9] = qHTS assay to identify small molecule antagonists of the thyroid receptor (TR) signaling pathway (AID 743065); also: nearly all actives have a fitted effect of over 55% in size
In short: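 Antagonism measured as loss of luciferase signal in GH3 cells stably carrying a TRE-luciferase reporter, co-treated with compound and T3 (1 nM final) for 23.5 h at 37 C. Viability was read in the same well by CellTiter-Fluor.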

[10] = test system: thyroid hormone receptor (rat, GH3 cells); assay: qHTS assay to identify small molecule agonists of the thyroid receptor (TR) signaling pathway (AID 743066; calls by dose curve)
[11] = target: Estrogen receptor (Homo sapiens) (UniProt P03372); assay: qHTS assay to identify small molecule antagonists of the estrogen receptor alpha (ER-alpha) signaling pathway (AID 743069; active = well fitted curve in the direction sought with a large enough effect in the signal ratio in the repeat runs, not every such curve was filed as active; inconclusive = weak or mixed curves, or effect the other way; inactive = no such curve, though single readings can be large or run the other way; the % refers to the signal ratio)
In short: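 Compound effects are measured against 17beta-estradiol stimulation in HEK293 cells with a UAS-controlled beta-lactamase reporter for ER-alpha. Exposure lasts 18 hr at 37C; LiveBLAzer B/G FRET substrate follows for 2 hr at room temperature.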

[12] = target: Estrogen receptor (Homo sapiens) (UniProt P03372); assay: qHTS assay to identify small molecule agonists of the estrogen receptor alpha (ER-alpha) signaling pathway (AID 743075; calls by dose curve; also: potency is read from the fitted curve at half-maximal effect)
[13] = target: Estrogen receptor (Homo sapiens) (UniProt P03372); assay: qHTS assay to identify small molecule agonists of the estrogen receptor alpha (ER-alpha) signaling pathway using the BG1 cell line (AID 743079); details: BG1Luc4E2 cells, ERE-luciferase agonist, 22 h; for activation: at 70.3 µM (top of the series); also: potency is read from the fitted curve at half-maximal effect; as to all read-outs here: nearly all actives have a fitted effect of over 20% in size
[14] = qHTS assay to identify small molecule antagonists of the estrogen receptor alpha (ER-alpha) signaling pathway using the BG1 cell line (AID 743080; calls by dose curve;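 also: BG1 cells stimulated with 17beta-estradiol alongside compound; nearly all actives have a fitted effect of over 25% in size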; also: potency is read from the fitted curve at half-maximal effect)
In short: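 BG1-Luc-4E2 cells (endogenous full-length ER-alpha, 4xERE luciferase) hormone-starved 5 days in charcoal-stripped FBS, plated 4,000/well for 24 h, then compound plus 17beta-estradiol for 21.5 h at 37 C; ONE-Glo luminescence read.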

[15] = qHTS assay to identify small molecule antagonists of the estrogen receptor alpha (ER-alpha) signaling pathway using the BG1 cell line - cell viability counter screen (AID 743081);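 also: compound given together with 17beta-estradiol as the ER stimulus; nearly all actives have a fitted effect of over 45% in size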
[16] = target: Aromatase (Homo sapiens) (UniProt P11511); assay: qHTS assay to identify aromatase inhibitors (AID 743083); also: nearly all actives have a fitted effect of over 55% in size
[17] = qHTS assay to identify small molecule antagonists of the estrogen receptor alpha (ER-alpha) signaling pathway - cell viability counter screen (AID 743074; calls by dose curve;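 also: HEK293 cells carrying ER-alpha-UAS-bla reporter stimulated with 17beta-estradiol; nearly all actives have a fitted effect of over 45% in size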)
[18] = qHTS assay to identify small molecule antagonists of the glucocorticoid receptor (GR) signaling pathway - cell viability counter screen (AID 720693); also: nearly all actives have a fitted effect of over 55% in size

Estrogen receptor (Homo sapiens), sequence (P03372 whole entry, looked up): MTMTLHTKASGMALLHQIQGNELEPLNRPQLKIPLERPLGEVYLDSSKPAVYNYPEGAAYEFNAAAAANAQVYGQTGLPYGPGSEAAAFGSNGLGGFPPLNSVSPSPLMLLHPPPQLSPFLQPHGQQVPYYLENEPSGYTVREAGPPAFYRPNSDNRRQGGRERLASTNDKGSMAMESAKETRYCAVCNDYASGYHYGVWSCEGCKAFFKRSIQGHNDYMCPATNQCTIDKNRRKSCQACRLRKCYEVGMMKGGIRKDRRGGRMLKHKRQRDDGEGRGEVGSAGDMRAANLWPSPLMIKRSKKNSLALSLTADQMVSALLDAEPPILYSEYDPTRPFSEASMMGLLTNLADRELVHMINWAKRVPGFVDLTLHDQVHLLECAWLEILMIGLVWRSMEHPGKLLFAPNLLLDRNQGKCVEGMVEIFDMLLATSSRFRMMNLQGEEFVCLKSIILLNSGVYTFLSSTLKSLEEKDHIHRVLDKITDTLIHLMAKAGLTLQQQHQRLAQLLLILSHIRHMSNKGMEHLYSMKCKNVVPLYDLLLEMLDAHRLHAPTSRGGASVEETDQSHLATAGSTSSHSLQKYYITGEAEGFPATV
Aromatase (Homo sapiens), sequence (P11511 whole entry, looked up): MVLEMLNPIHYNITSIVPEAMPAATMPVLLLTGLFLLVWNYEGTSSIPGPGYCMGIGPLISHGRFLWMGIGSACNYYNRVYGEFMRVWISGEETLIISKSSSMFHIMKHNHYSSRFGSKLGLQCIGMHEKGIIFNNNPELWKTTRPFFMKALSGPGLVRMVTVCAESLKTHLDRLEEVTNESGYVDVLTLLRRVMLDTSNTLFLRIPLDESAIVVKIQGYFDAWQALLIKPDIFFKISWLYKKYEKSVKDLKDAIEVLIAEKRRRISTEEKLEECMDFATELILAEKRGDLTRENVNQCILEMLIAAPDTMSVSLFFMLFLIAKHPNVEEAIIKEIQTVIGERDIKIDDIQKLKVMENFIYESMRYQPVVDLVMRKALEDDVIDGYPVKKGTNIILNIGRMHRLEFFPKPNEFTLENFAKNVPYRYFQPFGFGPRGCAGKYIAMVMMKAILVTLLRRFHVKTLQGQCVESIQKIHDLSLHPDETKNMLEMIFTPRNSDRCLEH
Androgen receptor (Homo sapiens), sequence (P10275 whole entry, looked up): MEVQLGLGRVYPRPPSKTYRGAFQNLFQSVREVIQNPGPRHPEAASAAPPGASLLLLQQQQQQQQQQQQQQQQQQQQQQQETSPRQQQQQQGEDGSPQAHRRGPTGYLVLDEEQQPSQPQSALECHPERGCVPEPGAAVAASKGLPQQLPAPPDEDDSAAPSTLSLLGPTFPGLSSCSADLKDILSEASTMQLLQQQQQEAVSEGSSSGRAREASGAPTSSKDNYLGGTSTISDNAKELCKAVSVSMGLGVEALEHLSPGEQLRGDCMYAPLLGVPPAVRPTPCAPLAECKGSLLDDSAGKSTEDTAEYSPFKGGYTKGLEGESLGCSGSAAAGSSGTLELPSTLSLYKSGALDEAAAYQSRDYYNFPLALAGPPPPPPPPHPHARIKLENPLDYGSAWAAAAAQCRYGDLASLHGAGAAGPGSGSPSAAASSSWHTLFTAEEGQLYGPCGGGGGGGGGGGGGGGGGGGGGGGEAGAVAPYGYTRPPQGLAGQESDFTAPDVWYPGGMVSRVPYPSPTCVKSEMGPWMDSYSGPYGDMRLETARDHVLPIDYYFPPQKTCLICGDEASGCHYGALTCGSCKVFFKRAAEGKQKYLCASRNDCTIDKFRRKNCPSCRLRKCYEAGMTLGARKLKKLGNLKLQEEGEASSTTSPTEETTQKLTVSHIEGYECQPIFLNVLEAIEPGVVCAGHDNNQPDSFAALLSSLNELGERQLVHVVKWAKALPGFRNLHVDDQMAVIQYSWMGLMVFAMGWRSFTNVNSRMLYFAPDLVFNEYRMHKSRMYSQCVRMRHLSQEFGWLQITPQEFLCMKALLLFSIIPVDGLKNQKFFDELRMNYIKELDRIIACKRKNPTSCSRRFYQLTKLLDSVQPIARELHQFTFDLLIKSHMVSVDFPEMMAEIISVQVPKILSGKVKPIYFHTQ

Compound	Potency [1]	Potency [2]	Potency [3]	Potency [4]	Potency [5]	Potency [6]	outcome [7]	Potency [8]	Potency [9]	Potency [10]	Potency [11]	Potency [12]	activation [13] [%]	Potency [14]	Potency [15]	Potency [16]	outcome [17]	Potency [18]	Potency [13]
CNC(=O)Oc1ccccc1C1OCCO1	inactive	inactive	inactive	inactive	inactive	inactive	inactive	inactive	inactive	inactive	inactive	inactive	-9.73	inactive	inactive	inactive			
N#CCCC#N	inactive	inactive	inactive	inactive		inactive				inactive	inactive	inactive	-3.68	inactive	inactive	inactive	inactive		
COC(=O)COc1ccc(Cl)cc1Cl	inactive	inactive	inactive	inactive		inactive		inactive		inactive					inactive		inactive		
CCc1cc2c(s1)-n1c(C)nnc1CN=C2c1ccccc1Cl		inactive		inactive		inactive		inactive		inactive		inactive		11.9 µM (active)		inactive	inactive	inactive	
CCOC(=O)CP(=O)(OCC)OCC	inactive	inactive	inactive	inactive		inactive		inactive	inactive	inactive	inactive	inactive		inactive	inactive	inactive	inactive		
OC(Cn1cncn1)(c1ccc(F)cc1)c1ccccc1F (stereo unspecified)				inactive		inactive		inactive	inactive	inactive	inactive	inactive	-1	inactive	inactive		inactive	inactive	
COC(=O)C1=CCCN(C)C1	inactive		inactive	inactive		inactive		inactive			inactive	inactive	0.989	inactive	inactive	inactive	inactive		
C[N+](C)=CCl	inactive	inactive		inactive		inactive		inactive	inactive	inactive	inactive	inactive	20.5	inactive	inactive	inactive	inactive		
CC(CCc1ccccc1)NC(C)C(O)c1ccc(O)cc1 (stereo unspecified)						inactive		16.8 µM (active)		inactive	inactive	inactive	-7.77	inactive	inactive	inactive	inactive		
CSc1ccc(C(=O)C(C)(C)N2CCOCC2)cc1	48.6 µM (active)	68.6 µM (active)				inactive		inactive		inactive	inactive	61.6 µM [inconclusive] (active)		inactive	inactive	inactive			3.44 µM (active)

Reference: PubChem BioAssay (Tox21)
